According to PubChem BioAssay:
Calls of active or inactive are those of the source. Unless noted, no rule for the calls is given here.

What was measured:
[1] = resazurin metabolic signal in HepG2 cells – cell-based, resazurin fluorescence, 24 h, PK04 Diversity Set, profiling panel (AID 1172); details: HepG2 viability, higher = more signal
[2] = budding yeast growth changes without added modifier – OD600, strain BY4716, 24 h, basal condition, primary screen (AID 1173); details: S. cerevisiae BY4716 growth, OD600, 24 h; higher = more signal, called active from +8 up or from −8 down
[3] = viability profiling in MM1S myeloma cells – cell-based, resazurin fluorescence, basal, 24 h, PK04 Diversity Set, profiling panel (AID 1174); details: higher = more signal, called active from +8 up or from −8 down;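 also: MM1S multiple myeloma cell line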
[4] = molecular target: Dihydroorotate dehydrogenase (quinone), mitochondrial (Plasmodium falciparum (isolate 3D7)) (UniProt Q08210); test: inhibition of P. falciparum DHODH – biochemical, C-terminal His tag, absorbance 600 nm, primary screen (AID 1175); details: PfDHODH enzyme, DCIP absorbance 600 nm; higher = more signal, called active from +8 up or from −8 down;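 also: recombinant parasite enzyme with a five histidine tag at its C terminus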
[5] = inhibition of PAO1 biofilm formation – strain PAO1, LB-PBS medium, absorbance 600 nm, primary screen (AID 1176); details: P. aeruginosa PAO1 growth/biofilm, A600, 12 h; higher = more signal
[6] = growth modulation of vineyard yeast isolate – strain RM11-1a, OD600, basal, 24 h, primary screen (AID 1177);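 also: cultures grown under basal conditions with no added stressor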; details: S. cerevisiae RM11-1a growth, OD600, 24 h; higher = more signal, called active from +8 up or from −8 down
[7] = growth of efflux-deficient E. coli DRC39 – strain DRC39, OD650, 24 h, E. coli filamentation inducers, primary screen (AID 1178);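 also: growth measured as culture turbidity by optical density at 650 nm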; details: E. coli DRC39 acrAB, higher = more signal, called active from +8 up or from −8 down
[8] = growth of efflux-deficient E. coli DRC39 – strain DRC39, OD650, 48 h, E. coli filamentation inducers, primary screen (AID 1179);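 also: screen aims at cell division blockers that make cells filament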; details: E. coli DRC39 delta-acrAB growth, higher = more signal, called active from +8 up or from −8 down
[9] = viability profiling in RPMI8226 myeloma cells – cell-based, resazurin fluorescence, basal, 24 h, PK04 Diversity Set, profiling panel (AID 1180); details: higher = more signal;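 also: RPMI8826 multiple myeloma cell line at 5000 cells per well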
[10] = molecular target: E3 ubiquitin-protein ligase XIAP (Homo sapiens) (UniProt P98170); test: small molecules binding XIAP protein – biophysical, small-molecule microarray, fluorescence 635 nm, primary screen (AID 1181); details: higher = more signal;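 also: score merges 667 nm emission and signal to noise over triplicate slides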
[11] = system: XIP peptide (Xip251-270) binding; test: XIP fragment 251-270 binding compounds – biochemical, small-molecule microarray, fluorescence 635/667 nm, 0.1 µg/mL protein, primary screen (AID 1182); details: fluorescent protein binding, 635 nm, higher = more signal, called active from +8 up or from −8 down
[12] = system: XIP peptide (Xip251-270); test: compounds binding XIP fragment 251-270 – biochemical, small-molecule microarray, fluorescence 635/667 nm, 0.5 µg/mL protein, primary screen (AID 1183); details: fluorescence 635 nm, higher = more signal
[13] = blood-stage malaria parasite viability loss – strain 3D7, DAPI fluorescence, 100 nL, primary screen (AID 1184);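 also: parasites grown inside human red blood cells in medium with human serum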; details: P. falciparum 3D7 growth, 3 d, higher = more signal
[14] = molecular target: Homeobox protein Hox-A13 (Mus musculus) (UniProt Q62424); test: disruptors of Hoxa13 oligonucleotide interaction – biochemical, fluorescence polarization, labeled oligonucleotide, primary screen (AID 1185); details: Hoxa13:DNA binding, 15 min, higher = more signal, called active from +8 up or from −8 down
Chain of Homeobox protein Hox-A13 (Mus musculus) (Q62424 whole entry, looked up): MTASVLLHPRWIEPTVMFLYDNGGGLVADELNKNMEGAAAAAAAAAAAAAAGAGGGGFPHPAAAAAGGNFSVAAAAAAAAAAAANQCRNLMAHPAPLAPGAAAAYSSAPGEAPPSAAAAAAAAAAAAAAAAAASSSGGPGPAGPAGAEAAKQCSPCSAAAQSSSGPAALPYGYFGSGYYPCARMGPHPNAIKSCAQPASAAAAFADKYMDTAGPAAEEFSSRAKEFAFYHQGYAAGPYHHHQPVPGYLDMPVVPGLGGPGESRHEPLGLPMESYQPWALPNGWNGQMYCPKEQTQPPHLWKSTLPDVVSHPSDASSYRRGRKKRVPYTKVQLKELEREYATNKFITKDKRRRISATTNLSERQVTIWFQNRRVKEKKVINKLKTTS

Chain of Dihydroorotate dehydrogenase (quinone), mitochondrial (Plasmodium falciparum (isolate 3D7)) (Q08210 whole entry, looked up): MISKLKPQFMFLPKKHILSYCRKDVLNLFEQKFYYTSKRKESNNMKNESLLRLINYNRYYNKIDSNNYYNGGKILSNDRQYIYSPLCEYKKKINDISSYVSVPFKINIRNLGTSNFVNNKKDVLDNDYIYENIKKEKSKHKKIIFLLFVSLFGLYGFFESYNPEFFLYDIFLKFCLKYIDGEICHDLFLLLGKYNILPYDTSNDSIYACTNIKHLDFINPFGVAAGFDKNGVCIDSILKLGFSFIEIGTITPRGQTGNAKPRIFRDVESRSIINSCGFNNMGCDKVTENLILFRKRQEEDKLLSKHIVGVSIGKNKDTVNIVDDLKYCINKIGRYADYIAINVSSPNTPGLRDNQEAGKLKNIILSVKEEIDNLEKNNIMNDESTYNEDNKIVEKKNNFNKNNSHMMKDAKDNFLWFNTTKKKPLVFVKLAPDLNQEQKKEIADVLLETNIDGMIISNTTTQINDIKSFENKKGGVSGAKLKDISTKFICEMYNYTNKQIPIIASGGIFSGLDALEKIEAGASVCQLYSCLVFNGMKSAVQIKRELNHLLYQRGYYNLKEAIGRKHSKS
Chain of E3 ubiquitin-protein ligase XIAP (Homo sapiens) (P98170 whole entry, looked up, the tested form may be a part): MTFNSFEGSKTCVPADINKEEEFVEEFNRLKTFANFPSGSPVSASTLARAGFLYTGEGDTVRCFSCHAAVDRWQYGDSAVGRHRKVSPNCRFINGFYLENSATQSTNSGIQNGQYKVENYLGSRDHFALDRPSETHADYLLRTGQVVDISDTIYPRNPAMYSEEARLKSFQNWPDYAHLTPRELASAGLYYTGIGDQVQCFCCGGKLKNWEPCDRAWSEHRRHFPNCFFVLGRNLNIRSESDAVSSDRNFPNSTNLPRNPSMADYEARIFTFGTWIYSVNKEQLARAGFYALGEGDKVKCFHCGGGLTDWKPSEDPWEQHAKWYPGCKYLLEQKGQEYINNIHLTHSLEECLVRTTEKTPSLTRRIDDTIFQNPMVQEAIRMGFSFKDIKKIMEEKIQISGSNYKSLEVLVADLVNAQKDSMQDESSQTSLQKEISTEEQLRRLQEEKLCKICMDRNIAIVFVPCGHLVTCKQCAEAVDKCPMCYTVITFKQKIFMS

Row | Compound | z-score [1] | z-score [2] | z-score [3] | composite z-score [4] | z-score [5] | z-score [6] | z-score [7] | z-score [8] | z-score [9] | composite z-score [10] | composite z-score [11] | composite z-score [12] | z-score [13] | z-score [14]
1 | COC(=O)[C@H](C)NC(=O)[C@@H](C)CO | -1.1 | -0.0616 (inactive) | -1.15 (inactive) | 0.38 (inactive) | -0.351 (inactive) | 0.312 (inactive) | -1.45 (inactive) | -0.489 (inactive) | -0.855 | -0.102 | 0.316 (inactive) | 0.332 | -0.613 | -1.61 (inactive)
2 | O=C1[C@H]2[C@H]3[C@H](O)[C@H](O)CC(=NO[C@@H]4O[C@H](CO)[C@@H](O)[C@H](O)[C@H]4O)[C@H]3CC[C@H]2C(=O)N1Cc1ccc2c(c1)OCO2 | 0.777 | -0.159 (inactive) | 0.466 (inactive) | 0.461 (inactive) | -0.249 (inactive) | 0.929 (inactive) | 0.76 (inactive) | 0.385 (inactive) | 0.367 | -0.4 | -0.0799 (inactive) | 0.0812 | 0.185 | -0.567 (inactive)
3 | O=C1[C@H]2[C@H]3[C@H](O)[C@H](O)CC(=NOC[C@@H](O)COCc4ccco4)[C@H]3CC[C@H]2C(=O)N1c1cccc(Oc2ccccc2)c1 | 0.957 | 0.22 (inactive) | -0.654 (inactive) | -0.365 (inactive) | 0.741 (inactive) | -0.183 (inactive) | 0.916 (inactive) | 1.33 (inactive) | -0.192 | -0.295 | 0.283 (inactive) | 0.638 | 0.499 | 0.338 (inactive)
4 | CCc1cc2c(nc1CC)CCN(CCC(C)=NOC[C@@H](O)[C@H]1O[C@@H]3OC(C)(C)O[C@@H]3[C@H]1O)C2 | -0.595 | 0.0824 (inactive) | -0.244 (inactive) | -0.439 (inactive) | 0.535 (inactive) | -0.752 (inactive) | 0.548 (inactive) | -0.953 (inactive) | -0.269 | -0.365 | 0.221 (inactive) | 0.267 | 0.204 | -5.4 (inactive)
5 | CCN1C(=O)[C@H]2[C@H]3[C@H](O)[C@H](O)CC(=NOCc4ccccc4)[C@H]3CC[C@H]2C1=O | -0.322 | -0.0753 (inactive) | -0.344 (inactive) | -0.422 (inactive) | 0.164 (inactive) | -0.889 (inactive) | 0.114 (inactive) | 0.293 (inactive) | -0.855 | 0.0785 | -0.0513 (inactive) | 0.172 | 0.783 | -1.15 (inactive)
6 | O=C1[C@H]2[C@H]3[C@H](O)[C@H](O)CC(=NOCc4ccccc4)[C@@H]3CC[C@H]2C(=O)N1Cc1ccccc1 | 1.38 | -0.148 (inactive) | 0.85 (inactive) | -0.0807 (inactive) | -0.377 (inactive) | -0.118 (inactive) | 0.16 (inactive) | 0.71 (inactive) | 1.17 | 0.0512 | -0.22 (inactive) | -0.0597 | 0.0087 | -0.38 (inactive)
7 | C[C@@H]1C=CCC(=O)OC[C@H](C)C(=O)N2CCC[C@H]2C(=O)OC1 | 0.613 | 0.516 (inactive) | -0.0084 (inactive) | -0.697 (inactive) | -0.549 (inactive) | 0.21 (inactive) | 0.686 (inactive) | 0.528 (inactive) | 0.575 | -0.0416 | -0.318 (inactive) | 0.827 | 0.207 | -0.596 (inactive)
8 | CCOC(=O)NN=C1C[C@@H](O)[C@@H](O)[C@@H]2[C@@H]3C(=O)N(C4CCCCC4)C(=O)[C@@H]3CC[C@@H]12 | -0.252 | 0.126 (inactive) | -0.292 (inactive) | -1.71 (inactive) | 0.283 (inactive) | -0.845 (inactive) | -0.959 (inactive) | -0.499 (inactive) | -0.145 | -0.102 | 0.311 (inactive) | 0.101 | 1.51 | -0.86 (inactive)
9 | CCN1C(=O)[C@H]2[C@H]3[C@H](O)[C@H](O)CC(=NOCC=C(C)CCC=C(C)C)[C@H]3CC[C@H]2C1=O | -0.337 | -0.327 (inactive) | -0.944 (inactive) | -0.962 (inactive) | 0.164 (inactive) | -0.414 (inactive) | 0.445 (inactive) | 0.314 (inactive) | -1.23 | -0.0988 | 1.09 (inactive) | 0.762 | 1.97 | 0.0102 (inactive)
10 | CCN1C(=O)[C@H]2[C@H]3[C@H](O)[C@H](O)CC(=NOCc4ccccc4)[C@@H]3CC[C@H]2C1=O | -0.113 | -1.73 (inactive) | -2.61 (inactive) | -2.05 (inactive) | 0.659 (inactive) | -2.27 (inactive) | -0.717 (inactive) | -0.353 (inactive) | -1.89 | -0.0302 | -0.161 (inactive) | 0.465 | -0.165 | 0.697 (inactive)
